The values below come from PubChem BioAssay (NCATS).

Experiment [1] in a line: qHTS of pediatric cancer cell lines to identify multiple opportunities for drug repurposing: Primary screen for MG 63 (6-TG R) cells (AID 1347105). Note: nearly all actives have a fitted effect of over 50% in size. In a few lines: (§1)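 ATP-based luminescence (CellTiter-Glo) quantifies viability after a 48-hour exposure. Compounds are dosed across 8 or 11 final concentrations; DMSO and 2.3 µM bortezomib serve as controls.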
Experiment [2] in a line: qHTS of pediatric cancer cell lines to identify multiple opportunities for drug repurposing: Primary screen for control Hh wild type fibroblast cells (AID 1347106).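 Note: series mostly up to about 46 µM; a drop in luminescence marks cytotoxicity and a rise apparent proliferation; nearly all actives have a fitted effect of over 55% in size.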 In a few lines:
(§2)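 Viability after 48 h compound treatment at 37C, 500-1,000 cells/well, read as ATP luminescence with CellTiter-Glo. Primary screens used 11-point (MIPE, 0.78 nM-46 µM) or 8-point (NPC, 0.59 nM-46 µM) final concentrations; follow-up screens used 11-point dilutions.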
In general terms: In qHTS, concentration-response curves come from the screen itself.

Experiment [3] in a line: qHTS of pediatric cancer cell lines to identify multiple opportunities for drug repurposing: Primary screen for Rh30 cells (AID 1347107). Note: series mostly up to about 46 µM; nearly all actives have a fitted effect of over 75% in size. In a few lines: as §2
Experiment [4] is described as follows: qHTS of pediatric cancer cell lines to identify multiple opportunities for drug repurposing: Primary screen for Rh41 cells (AID 1347108). Note: nearly all actives have a fitted effect of over 70% in size. Note: potency is the fitted concentration of half-maximal effect. In a few lines:
as §1

A short description of experiment [5]: qHTS of pediatric cancer cell lines to identify multiple opportunities for drug repurposing: Primary screen for RD cells (AID 1347104). Note: nearly all actives have a fitted effect of over 55% in size. Note: potency is the fitted concentration of half-maximal effect. In a few lines: as §1
A short description of experiment [6]: qHTS of pediatric cancer cell lines to identify multiple opportunities for drug repurposing: Confirmatory screen for NB1643 cells (AID 1347109). Note: nearly all actives have a fitted effect of over 45% in size. Note: potency is the fitted concentration of half-maximal effect. In a few lines:
as §2

A short description of experiment [7]: qHTS of pediatric cancer cell lines to identify multiple opportunities for drug repurposing: Confirmatory screen for A673 cells (AID 1347110). Note: nearly all actives have a fitted effect of over 65% in size. Note: potency is the fitted concentration of half-maximal effect. In a few lines: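 Cells plated at 500-1,000/well were treated five hours later with multi-point dilutions up to 46 µM final. After two days, CellTiter-Glo was added and luminescence read.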
Experiment [8] in a line: qHTS of pediatric cancer cell lines to identify multiple opportunities for drug repurposing: Confirmatory screen for SK-N-MC cells (AID 1347111).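 Note: potency is the fitted concentration of half-maximal effect; cells exposed to compound for 48 h before the readout; nearly all actives have a fitted effect of over 70% in size.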 In a few lines:
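SK-N-MC cells at 500-1,000 cells/well in growth media were pre-incubated 5 h, then exposed to compounds at 11-point dilutions for 48 h at 37 degrees C, 5% CO2. Viability was read as CellTiter-Glo luminescence.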

A short description of experiment [9]: qHTS of pediatric cancer cell lines to identify multiple opportunities for drug repurposing: Confirmatory screen for BT-12 cells (AID 1347112). Note: nearly all actives have a fitted effect of over 55% in size. Note: potency is the fitted concentration of half-maximal effect. In a few lines: as §2

Inconclusive results are not listed. Activity calls are given as the source filed them. Calls come from the whole dose curve; as a rule, active = well fitted curve in the direction sought with a large enough effect; inconclusive = small, poorly fitted or top-dose-only effect, or another doubt; inactive = no such curve, though single readings can be large; an effect the other way counts as inactive or inconclusive.

For the molecule `C=CCNc1nc(NCC=C)nc(N2CCN(C(c3ccc(F)cc3)c3ccc(F)cc3)CC2)n1`, the Potency result in experiment [1], in experiment [2], in experiment [3] and in experiment [4] was “inactive” throughout.
With `CC(CC1c2ccccc2CCc2ccccc21)CN(C)C` (stereo not drawn), the Potency result in [1], in experiment [2], in [3] and in [4] was “inactive” throughout.
On to `C/C=C(/C(=C/C)c1ccc(OC(C)=O)cc1)c1ccc(OC(C)=O)cc1`, for which the Potency entry in experiment [5], in experiment [2], in experiment [3] and in experiment [4] was “inactive” throughout.
On to `Nc1ccc2c(c1)CN1C(=O)c3ccccc3C1=N2`, for which the Potency result in experiment [2] was “inactive”.
With `Cc1oc(-c2ccccc2)nc1CCC(=O)c1ccc(CC2SC(=O)NC2=O)cc1` (stereo not drawn), the Potency result in experiment [5], in [2], in [3] and in [4] was “inactive” throughout.
With `COc1c(C)c2c(c(O)c1C/C=C(\C)CCC(=O)OCCN1CCOCC1)C(=O)OC2`, the Potency result in experiment [2], in [3] and in experiment [4] was “inactive” throughout. In addition, the Potency in experiment [6] was 1.31 µM (active); in experiment [7], 3.69 µM (active); in experiment [8] it was 1.65 µM (active).
In the case of `CCCCCCn1c(=O)c2c(ncn2C)n(C)c1=O`, the Potency result in [5], in [2], in experiment [3] and in experiment [4] was “inactive” in each case.
Consider `Cc1ccc(Cl)c(OCC(O)CNC(C)(C)C)c1` (stereo not drawn), for which the Potency entry in experiment [1], in experiment [2], in experiment [3] and in experiment [4] was “inactive” each time.
Take `COc1ccc([C@@H]2Sc3ccccc3NC(=O)[C@@H]2O)cc1`: the Potency result in experiment [2], in [3] and in [4] was “inactive” each time.
For the molecule `CCCN(CCC)C(=O)C(CCC(=O)OCCCN1CCN(CCOC(=O)Cc2c(C)n(C(=O)c3ccc(Cl)cc3)c3ccc(OC)cc23)CC1)NC(=O)c1ccccc1` (stereo not drawn), the Potency result in experiment [2] and in [3] was “inactive” in each case.
For the molecule `CC(=O)O[C@@H]1C(=O)O[C@@H]2[C@H]1OC(=O)[C@@H]2OC(C)=O`, the Potency entry in experiment [5], in experiment [3], in [4], in experiment [6], in [7] and in experiment [9] was “inactive” throughout. In addition, the Potency in experiment [8] was 16.5 µM (active).
On to `CCCC(=O)O[C@]1(C(=O)CCl)[C@@H](C)C[C@H]2[C@@H]3CCC4=CC(=O)C=C[C@]4(C)[C@@]3(F)C(=O)C[C@@]21C`, for which the Potency result in experiment [1], in experiment [3], in experiment [6] and in experiment [7] was “inactive” in each case. Besides, the Potency in experiment [8] was 14.7 µM (active).
On to `CN(C)CCOC1=Cc2ccccc2Sc2ccc(Cl)cc21`, for which the Potency result in [1], in experiment [2] and in experiment [3] was “inactive” in each case.
Take `CCCCCCOC(=O)NC(=N)c1ccc(NCc2nc3cc(C(=O)N(CCC(=O)OCC)c4ccccn4)ccc3n2C)cc1`: the Potency result in [1] and in experiment [3] was “inactive” throughout.
Turning to `Nc1ccc2cc3ccc(N)cc3nc2c1`, the Potency in experiment [5] is 21.1 µM (active); in [6], 7.37 µM (active); in experiment [7] it was 7.37 µM (active); in [8], 8.27 µM (active); in experiment [9], 16.5 µM (active).
With `CC(C)(c1ccc(O)cc1)c1ccc(O)cc1`, the Potency result in experiment [5], in [2] and in experiment [3] was “inactive” each time.
For `Cc1ccc(CCn2c3c(c4cc(Cl)ccc42)CN(C)CC3)cn1`, the Potency result in [1] and in experiment [3] was “inactive” in each case.
As for `Nc1cc(C(F)(F)F)ccc1S`, the Potency entry in experiment [1] and in experiment [3] was “inactive” each time.
Regarding `CC1CCCCN1CCCOC(=O)c1ccc(OC2CCCCC2)cc1` (stereo not drawn), the Potency entry in experiment [5] and in experiment [3] was “inactive” throughout.
For the molecule `CN(C)CCOC(c1ccccc1)c1ccc(Br)cc1` (stereo not drawn), the Potency entry in experiment [1], in [2], in experiment [3] and in experiment [4] was “inactive” throughout.
Take `O=S(=O)(O)c1ccc2nc(-c3ccccc3)[nH]c2c1`: in experiment [2], the Potency entry is “inactive”.
Take `Nc1nc2ccccc2n1Cc1ccc(F)cc1`: the Potency entry in experiment [5], in experiment [2] and in [3] was “inactive” throughout.
As to `N#C/C(=C1/SC[C@@H](c2ccc(Cl)cc2Cl)S1)n1ccnc1`, the Potency entry in experiment [2] and in experiment [3] was “inactive” in each case.
With `Nc1ncnc2c1ncn2Cc1c(F)cccc1Cl`, the Potency result in experiment [5], in experiment [2], in experiment [3] and in experiment [4] was “inactive” throughout.
Turning to `CC(C)=CCNc1ncnc2c1ncn2[C@@H]1O[C@H](CO)[C@@H](O)[C@H]1O`, the Potency in [5] is 13.3 µM (active); in experiment [4], 6.68 µM (active).
Take `Cc1c(C)c2c(c(C)c1OC(=O)CCC(=O)OCCO)CC[C@@](C)(CCC[C@H](C)CCC[C@H](C)CCCC(C)C)O2`: the Potency entry in [2], in [3] and in experiment [4] was “inactive” throughout.
For the molecule `CC(C)C[C@@H]1[C@H](c2ccccc2)OC(=O)N1CCCN1CCCCCC1`, the Potency result in experiment [1], in [2], in [3] and in experiment [4] was “inactive” throughout.
Regarding `Oc1ccc(CCNCCCCCCNCCc2ccccc2)cc1O`, the Potency result in experiment [1], in [2] and in experiment [3] was “inactive” throughout.
Take `Cc1ccc(C(=O)Oc2ccc(C(O)CNC(C)(C)C)cc2OC(=O)c2ccc(C)cc2)cc1` (stereo not drawn): the Potency result in [1], in [2], in [3], in experiment [4] and in experiment [9] was “inactive” throughout. The Potency in experiment [7] was 0.0928 µM (active); in experiment [8], 11.7 µM (active).
On to `C[C@@]12CCC[C@H]1[C@@H]1CC[C@H]3C[C@@H](O)CC[C@]3(C)[C@H]1CC2`, for which the Potency entry in experiment [5], in [2], in [3] and in [4] was “inactive” throughout.
Regarding `CCCCCOc1ccccc1/C(=C\SC)n1ccnc1`, the Potency result in experiment [1] and in experiment [3] was “inactive” in each case.
Take `CC(C)OC(=O)c1cc2c(OCC(O)CNC(C)(C)C)cccc2[nH]1` (stereo not drawn): the Potency result in experiment [1], in [2] and in [3] was “inactive” throughout.
Consider `CCOC(=O)N1CCC(n2c(=O)[nH]c3cc(Cl)ccc32)CC1`, for which the Potency result in experiment [5], in experiment [2], in [3] and in experiment [4] was “inactive” each time.
For the molecule `O=C(CCC1CCN(Cc2ccccc2)CC1)c1ccc2c(c1)NCCCC2`, the Potency entry in experiment [1], in [2], in experiment [3] and in [4] was “inactive” each time.
`CN1CCC(N(Cc2cccs2)c2ccccc2)CC1`: in experiment [3], the Potency result is “inactive”.
Take `CC(=O)[C@H]1CC[C@H]2[C@@H]3C=CC4=CC(=O)CC[C@@]4(C)[C@@H]3CC[C@]12C`: the Potency entry in experiment [5], in experiment [2], in experiment [3] and in experiment [4] was “inactive” throughout.
With `CC(=O)Nc1ccn(C2COC(COC(=O)c3ccccc3)O2)c(=O)n1` (stereo not drawn), the Potency result in experiment [5], in [2], in experiment [3] and in experiment [4] was “inactive” in each case.
As to `Cc1cccc(N(C)C(=S)Oc2ccc3c(c2)C2CCC3C2)c1` (stereo not drawn), the Potency result in [1], in experiment [3] and in experiment [4] was “inactive” in each case.
As to `C/C(=C(/OCCOc1ccc(Cl)cc1)c1ccc(Cl)cc1Cl)n1ccnc1`, the Potency result in experiment [1], in experiment [2], in experiment [3] and in experiment [4] was “inactive” each time.
